Test results published in PubChem BioAssay (NCI).
Compounds without any hit were thinned out: in the full panel of roughly 79,000, 15% have a hit. Calls of active or inactive are those of the source. Rule as the data show it: active = growth inhibition above about 70%; inactive = the rest.

Legend:
[1] = NCI Yeast Anticancer Drug Screen. Data for the rad50 strain (AID 155);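 also: 0% = growth of vehicle-only cultures of the same strain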; conditions: S. cerevisiae rad50 strain growth inhibition, stronger effect = higher value
Summary of the method: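 A DNA repair-deficient yeast mutant serves as the test organism; compound-induced growth inhibition is calculated against vehicle-treated cells.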

[2] = NCI Yeast Anticancer Drug Screen. Data for the mec2-1 strain (AID 157); conditions: S. cerevisiae mec2-1 strain, stronger effect = higher value
Summary of the method: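 Using mec2-1 yeast: add compound, measure growth, express inhibition versus vehicle-treated cultures.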

[3] = NCI Yeast Anticancer Drug Screen. Data for the sgs1 mgt1 strain (AID 161);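 also: 0% = growth of cultures given vehicle only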; conditions: S. cerevisiae sgs1 mgt1 strain, stronger effect = higher value
Summary of the method: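 Percent growth inhibition was derived by comparing compound-exposed mutant yeast with vehicle-exposed cultures. The strain carries alterations in DNA damage repair.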

[4] = NCI Yeast Anticancer Drug Screen. Data for the cln2 rad14 strain (AID 165);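 also: 0% = growth equal to vehicle treated cultures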; conditions: S. cerevisiae cln2 rad14 strain, stronger effect = higher value
Summary of the method: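 Yeast strain cln2 rad14, bearing defects in cell cycle control and DNA repair, serves as the test system; values reflect growth inhibition compared with vehicle.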

[5] = NCI Yeast Anticancer Drug Screen. Data for the bub3 strain (AID 167); conditions: S. cerevisiae bub3 mutant strain, stronger effect = higher value
Summary of the method: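 Inhibition values come from growth of compound-treated mutant yeast normalised to vehicle-treated controls.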

[6] = NCI Yeast Anticancer Drug Screen. Data for the mlh1 rad18 strain (AID 175); conditions: S. cerevisiae mlh1 rad18 strain growth inhibition, stronger effect = higher value
Summary of the method: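 Steps: expose repair-defective yeast to compound; measure growth; express inhibition against vehicle-treated controls.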

[7] = at 5.0 µM (retest, dose inferred, filed as 0.5)
[8] = at 50.0 µM (retest, dose inferred, filed as 5.0)

Measured: growth inhibition

Cc1c(CC=C(c2ccccc2)c2ccccc2)cccc1C[N+](C)(C)C
active: [1]; [7] 95% | [1]; [8] 73% | [1]; at 50.0 µM 90.7% | [2]; [7] 78% | [3]; [7] 99% | [3]; [8] 98% | [3]; at 50.0 µM 99% | [5]; [8] 72% | [5]; at 50.0 µM 80.2% | [6]; [7] 95% | [6]; [8] 98% | [6]; at 50.0 µM 98.2%
inactive: [2]; [8] 34% | [2]; at 50.0 µM 62.8% | [4]; [7] 2% | [4]; [8] 61% | [4]; at 50.0 µM 48.1% | [5]; [7] 25%

O=[N+]([O-])c1ccc2c(c1)OCO2
inactive: [1]; [7] 0% | [1]; [8] 22% | [1]; at 50.0 µM 68.2% | [2]; [7] 1% | [2]; [8] 4% | [2]; at 50.0 µM 8% | [3]; [7] -2% | [3]; [8] 3% | [3]; at 50.0 µM 69.7% | [4]; [7] 1% | [4]; [8] 0% | [4]; at 50.0 µM 6.95% | [5]; [7] 0% | [5]; [8] 3% | [5]; at 50.0 µM 37% | [6]; [7] -4% | [6]; [8] 5% | [6]; at 50.0 µM 67.7%

CNC(=N)c1ccc(NC(=N)c2ccc(NC(=O)c3ccc(C(=O)Nc4ccc(C(=N)Nc5ccc(C(=N)NC)cc5)cc4)cc3)cc2)cc1
active: [1]; [7] 74% | [1]; at 50.0 µM 70.2% | [2]; [7] 81% | [5]; [7] 79% | [5]; [8] 74% | [6]; [7] 87% | [6]; at 50.0 µM 87.5%
inactive: [1]; [8] 54% | [2]; [8] 57% | [2]; at 50.0 µM 51% | [3]; [7] 52% | [3]; [8] 61% | [3]; at 50.0 µM 53.8% | [4]; [7] 47% | [4]; [8] 42% | [4]; at 50.0 µM 11.7% | [5]; at 50.0 µM 46.6% | [6]; [8] 69%

Cc1cccc(Nc2c3c(nc4ccccc24)CCCCC3)c1
active: [1]; [8] 89% | [1]; at 50.0 µM 90% | [2]; [8] 79% | [3]; [8] 85% | [3]; at 50.0 µM 86.8% | [5]; [8] 92% | [6]; [8] 83% | [6]; at 50.0 µM 93.2%
inactive: [1]; [7] 0% | [2]; [7] -2% | [2]; at 50.0 µM 28.1% | [3]; [7] -2% | [4]; [7] -3% | [4]; [8] 53% | [4]; at 50.0 µM 66.9% | [5]; [7] -1% | [5]; at 50.0 µM 27.1% | [6]; [7] -5%

C/C=C(\C)C(=O)OC1C(C)C2(O)C(C=C(CO)CC3(O)C(=O)C(C)=CC32)C2C(C)(C)C12OC(=O)CCCCCCCCC (configuration not stated)
active: [1]; [8] 85% | [1]; at 50.0 µM 79% | [2]; [8] 90% | [2]; at 50.0 µM 84.1% | [3]; [8] 89% | [3]; at 50.0 µM 83.4% | [4]; [8] 86% | [4]; at 50.0 µM 75.7% | [5]; [8] 89% | [5]; at 50.0 µM 80.9% | [6]; [8] 86% | [6]; at 50.0 µM 81.6%
inactive: [1]; [7] 0% | [2]; [7] -3% | [3]; [7] -15% | [4]; [7] 24% | [5]; [7] 33% | [6]; [7] 22%

O=C(NCCCNCCNC(=O)c1cc(-c2ccccc2)nc2ccccc12)c1cc(-c2ccccc2)nc2ccccc12
inactive: [1]; [7] -22% | [2]; [7] -12% | [3]; [7] -4% | [4]; [7] 28% | [5]; [7] -23% | [6]; [7] 5%
active: [1]; [8] 93% | [1]; at 50.0 µM 98.6% | [2]; [8] 98% | [2]; at 50.0 µM 99.2% | [3]; [8] 89% | [3]; at 50.0 µM 99.1% | [4]; [8] 94% | [4]; at 50.0 µM 99.3% | [5]; [8] 99% | [5]; at 50.0 µM 99.1% | [6]; [8] 98% | [6]; at 50.0 µM 99.3%

S=c1nc(N2CCCCC2)ss1
inactive: [1]; [7] 41% | [2]; [7] 1% | [2]; at 50.0 µM 66% | [3]; [7] 18% | [4]; [7] 17% | [4]; at 50.0 µM 57.9% | [5]; [7] 17% | [5]; at 50.0 µM 46.5% | [6]; [7] 24%
active: [1]; [8] 94% | [1]; at 50.0 µM 95.2% | [2]; [8] 75% | [3]; [8] 93% | [3]; at 50.0 µM 97.2% | [4]; [8] 70% | [5]; [8] 97% | [6]; [8] 94% | [6]; at 50.0 µM 97.2%

c1cc[c]([Sn]([S]c2cccc3cccnc23)([S]c2cccc3cccnc23)[c]2ccccc2)cc1
active: [1]; [7] 98% | [1]; [8] 99% | [1]; at 50.0 µM 96.8% | [2]; [7] 99% | [2]; [8] 100% | [2]; at 50.0 µM 98% | [3]; [7] 98% | [3]; [8] 99% | [3]; at 50.0 µM 98% | [4]; [7] 98% | [4]; [8] 98% | [4]; at 50.0 µM 95.5% | [5]; [7] 98% | [5]; [8] 99% | [5]; at 50.0 µM 95.9% | [6]; [7] 98% | [6]; [8] 99% | [6]; at 50.0 µM 97.6%

COc1ccc2c(c1)[n+]([O-])c(-c1ccccc1)c(N)[n+]2[O-]
inactive: [1]; [7] 47% | [2]; [7] 40% | [4]; [7] 67%
active: [1]; [8] 98% | [1]; at 50.0 µM 99.2% | [2]; [8] 99% | [2]; at 50.0 µM 99.3% | [3]; [7] 73% | [3]; [8] 97% | [3]; at 50.0 µM 99.2% | [4]; [8] 98% | [4]; at 50.0 µM 98.8% | [5]; [7] 87% | [5]; [8] 99% | [5]; at 50.0 µM 99.2% | [6]; [7] 82% | [6]; [8] 99% | [6]; at 50.0 µM 99%
